Assay results published in PubChem BioAssay (NCI).
Compounds without any hit were thinned out: in the full panel of roughly 79,000, 15% have a hit. Values without a mark were called inactive. The source made the active and inactive calls. No stated cut-off is given here; in the data, active means growth inhibition above about 70%; inactive means the rest. Where a SMILES comes first, the peptide text is derived from it. [ ]: non-standard residue; d: D form. ΔPro = O=C(O)[CH]1C=CCN1

Test: NCI Yeast Anticancer Drug Screen. Data for the sgs1 mgt1 strain (AID 161);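 further: 0% = growth of cultures given vehicle only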
Conditions: S. cerevisiae sgs1 mgt1 strain, at 50.0 µM, stronger effect = higher value
Summary of the method: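 Mutant yeast exposed to compound; growth scored against vehicle-only wells.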

Compared with `N#Cc1c(C#N)c(-c2ccccc2)n(-c2ccccc2)c1N`, `COc1ccc(-c2c(-c3ccccc3)c(-c3ccccc3)nn2-c2ccccc2)cc1` is higher in growth inhibition: -29.7% for the first, 34.8% for the second.

Going from `Cc1ccc(S(=O)(=O)N2CCSCCSCCSCCSCC2)cc1` to `COc1cc(C(=O)Nc2ccc(S(=O)(=O)Nc3nc(C)cc(C)n3)cc2)cc(OC)c1OC`, the growth inhibition falls from 7.1% to -6.65%.

First: CCCOc1cc2c(cc1C(C)(C)c1ccccc1)OCO2
Second: O=C(c1ccccc1)c1ccc(Cl)c(Cl)c1
The growth inhibition of the first is lower: -12.7% for the first, 2.05% for the second.

First: CC(=O)NC(CCCc1ccccc1)C(=O)O (stereo not given)
Second: Nc1nc2c(c(-c3ccccc3)n1)CN(CCCC(=O)O)C2=O
The growth inhibition of the first is lower: -17.1% for the first, 3.7% for the second.

Compared with `CC1CC(=O)N2CCCNC2=C1C#N` (stereo not given), `CC12CCCC3(CC(=O)C(C)(C)C3C(=O)C1)C2` (stereo not given) is lower in growth inhibition: 12.8% for the first, -18.4% for the second.

Compared with `N#C/C(=C\c1c[nH]c2ccccc12)c1ccc([N+](=O)[O-])cc1`, `CNc1ccccc1C(=O)N/N=C/c1c(O)ccc2ccccc12` is higher in growth inhibition: 5.45% for the first, 19% for the second.

First: CCCCCCCCCCCCCCCCS(=O)(=O)N/N=C/c1ccc(N(C)C)cc1
Second: CN(C)c1ccc(/C=N/NC(=O)c2cnc3ccccc3c2)cc1
The growth inhibition of the first is higher: 17.1% for the first, -11.3% for the second.

Going from `O=C(O)C1C=CCN1C(=O)C1C=CCN1C(=O)C1C=CCN1` (stereo not given) (H-[ΔPro]-[ΔPro]-[ΔPro]-OH; configuration not given here) to `CCCCOC(=O)/C=C/C(=O)N1CCN(C(=O)/C=C/C(=O)OCCCC)C(C)C1` (stereo not given), the growth inhibition rises from -25.5% to 20.8%.

First: S=c1[nH]c(=S)c2nnn(-c3ccccc3)c2[nH]1
Second: N#Cc1c(-c2ccccc2)ssc1=S
The growth inhibition of the first is lower: -31.5% for the first, 50.4% for the second.

Going from `[Cu+2].[O-]C1c2c(ccc3ccccc23)-c2ccccc2C1N=Nc1ccccc1.[O-]c1c(N=Nc2ccccc2)c2ccccc2c2ccc3ccccc3c12` (stereo not given) to `[Zn+2].c1ccc(-c2c3nc(c(-c4ccccc4)c4[n-]c(c(-c5ccccc5)c5nc(c(-c6ccccc6)c6[n-]c2c2ccccc62)-c2ccccc2-5)c2ccccc42)-c2ccccc2-3)cc1`, the growth inhibition falls from -7.8% to -32.6%.

Going from `CCC(C)NC(=O)C1C2CCC(C2)C1C(=O)NC(C)CC` (stereo not given) to `CC[N+](C)(CC)c1cccc(OC(=O)Nc2ccc(OC)cc2)c1`, the growth inhibition rises from -10.2% to 3.35%.

Compared with `CCOC(=O)c1ccc(NC(=O)Oc2ccc(C=O)cc2OC)cc1`, `O=C(Nc1ccc(Cl)c(Cl)c1)c1ccc(C(=O)Nc2ccc(Cl)c(Cl)c2)cc1` is higher in growth inhibition: 7.85% for the first, 25.1% for the second.

First: O=C(Nc1cc(Cl)c(I)cc1Cl)C(F)(F)F
Second: COC(=O)c1nc(N)nc(C(=O)OC)c1C(=O)c1ccc(Cl)cc1Cl
The growth inhibition of the first is higher: 29.7% for the first, -15.5% for the second.

Going from `[Mn+2].[Mn+2].c1ccc2c(c1)-c1nc-2nc2[n-]c(nc3nc(nc4[n-]c(n1)c1ccccc41)-c1ccccc1-3)c1cc3c4nc5nc(nc6[n-]c(nc7nc(nc([n-]4)c3cc21)-c1ccccc1-7)c1ccccc61)-c1ccccc1-5` to `N#C/C(=N\NC(=O)c1cccc(C(=O)N/N=C(\C#N)c2ccccc2Cl)n1)c1ccccc1Cl`, the growth inhibition rises from -8.75% to -5.1%.

Compared with `CCOC(=O)CSc1[nH]c2nc(C)nc(Cl)c2c1C#N`, `Cc1ncc([N+](=O)[O-])n1CCNC(=O)CCn1ccnc1[N+](=O)[O-]` is lower in growth inhibition: -5.2% for the first, -49.6% for the second.

Compared with `O=C(O)CCCCl`, `CCc1ccc(C(O)C(=O)O)cc1` (stereo not given) is lower in growth inhibition: 16.2% for the first, -1.6% for the second.

First: OCC=C1CCCCCC1
Second: O=C(Nc1ccccc1)SC1CCCCC1
The growth inhibition of the first is higher: 1.5% for the first, -8.7% for the second.

Compared with `Cc1ncc([N+](=O)[O-])n1CCNC(=O)CCC(=O)NCCCn1ccnc1[N+](=O)[O-]`, `O=C1OC(c2cccc(Cl)c2)=N/C1=C\c1cccc([N+](=O)[O-])c1` is higher in growth inhibition: -1.45% for the first, 24.6% for the second.

Going from `O=C1c2ccccc2C2(O)Oc3cccc(O)c3C12O` (stereo not given) to `O=C(Sc1ccccc1)C1OC1c1ccccc1` (stereo not given), the growth inhibition rises from -2% to 22.6%.

Work on `[C-]#[N+]C1(c2ccccc2)C2CC3CC(C2)CC1C3` (stereo not given) yielded a growth inhibition of -4.35%.

In the case of `O=C(CN1CCOCC1)Nc1ccc(S(=O)(=O)c2ccc([N+](=O)[O-])cc2)cc1`, the growth inhibition is reported as 99.3% (active).

Test: NCI Yeast Anticancer Drug Screen. Data for the cln2 rad14 strain (AID 165);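 further: 0% = growth equal to vehicle treated cultures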
Conditions: S. cerevisiae cln2 rad14 strain, at 50.0 µM, stronger effect = higher value
Summary of the method: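 Compounds are applied to the cln2 rad14 yeast strain, and growth is then compared with that of vehicle-treated cultures to give inhibition.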

Going from `N#Cc1c(C#N)c(-c2ccccc2)n(-c2ccccc2)c1N` to `COc1ccc(-c2c(-c3ccccc3)c(-c3ccccc3)nn2-c2ccccc2)cc1`, the growth inhibition rises from -12.8% to 22.4%.

First: Cc1ccc(S(=O)(=O)N2CCSCCSCCSCCSCC2)cc1
Second: COc1cc(C(=O)Nc2ccc(S(=O)(=O)Nc3nc(C)cc(C)n3)cc2)cc(OC)c1OC
The growth inhibition of the first is lower: 10.6% for the first, 10.7% for the second.

Compared with `CCCOc1cc2c(cc1C(C)(C)c1ccccc1)OCO2`, `O=C(c1ccccc1)c1ccc(Cl)c(Cl)c1` is lower in growth inhibition: -27.9% for the first, -55.5% for the second.

First: CC(=O)NC(CCCc1ccccc1)C(=O)O (stereo not given)
Second: Nc1nc2c(c(-c3ccccc3)n1)CN(CCCC(=O)O)C2=O
The growth inhibition of the first is lower: -23.1% for the first, -3% for the second.

First: CC1CC(=O)N2CCCNC2=C1C#N (stereo not given)
Second: CC12CCCC3(CC(=O)C(C)(C)C3C(=O)C1)C2 (stereo not given)
The growth inhibition of the first is higher: 19.2% for the first, 10.2% for the second.

Going from `N#C/C(=C\c1c[nH]c2ccccc12)c1ccc([N+](=O)[O-])cc1` to `CNc1ccccc1C(=O)N/N=C/c1c(O)ccc2ccccc12`, the growth inhibition falls from 3.45% to -10.3%.

Going from `CCCCCCCCCCCCCCCCS(=O)(=O)N/N=C/c1ccc(N(C)C)cc1` to `CN(C)c1ccc(/C=N/NC(=O)c2cnc3ccccc3c2)cc1`, the growth inhibition falls from 12.3% to -0.4%.

Compared with `O=C(O)C1C=CCN1C(=O)C1C=CCN1C(=O)C1C=CCN1` (stereo not given) (H-[ΔPro]-[ΔPro]-[ΔPro]-OH; configuration not given here), `CCCCOC(=O)/C=C/C(=O)N1CCN(C(=O)/C=C/C(=O)OCCCC)C(C)C1` (stereo not given) is lower in growth inhibition: 0.05% for the first, -11.1% for the second.

Compared with `S=c1[nH]c(=S)c2nnn(-c3ccccc3)c2[nH]1`, `N#Cc1c(-c2ccccc2)ssc1=S` is higher in growth inhibition: -25.9% for the first, -20.8% for the second.

Going from `[Cu+2].[O-]C1c2c(ccc3ccccc23)-c2ccccc2C1N=Nc1ccccc1.[O-]c1c(N=Nc2ccccc2)c2ccccc2c2ccc3ccccc3c12` (stereo not given) to `[Zn+2].c1ccc(-c2c3nc(c(-c4ccccc4)c4[n-]c(c(-c5ccccc5)c5nc(c(-c6ccccc6)c6[n-]c2c2ccccc62)-c2ccccc2-5)c2ccccc42)-c2ccccc2-3)cc1`, the growth inhibition rises from -20.4% to -6.55%.

Compared with `CCC(C)NC(=O)C1C2CCC(C2)C1C(=O)NC(C)CC` (stereo not given), `CC[N+](C)(CC)c1cccc(OC(=O)Nc2ccc(OC)cc2)c1` is higher in growth inhibition: -18.9% for the first, -5.7% for the second.

First: CCOC(=O)c1ccc(NC(=O)Oc2ccc(C=O)cc2OC)cc1
Second: O=C(Nc1ccc(Cl)c(Cl)c1)c1ccc(C(=O)Nc2ccc(Cl)c(Cl)c2)cc1
The growth inhibition of the first is higher: 11% for the first, -18.9% for the second.

Going from `O=C(Nc1cc(Cl)c(I)cc1Cl)C(F)(F)F` to `COC(=O)c1nc(N)nc(C(=O)OC)c1C(=O)c1ccc(Cl)cc1Cl`, the growth inhibition rises from -8.35% to 3.6%.

Going from `[Mn+2].[Mn+2].c1ccc2c(c1)-c1nc-2nc2[n-]c(nc3nc(nc4[n-]c(n1)c1ccccc41)-c1ccccc1-3)c1cc3c4nc5nc(nc6[n-]c(nc7nc(nc([n-]4)c3cc21)-c1ccccc1-7)c1ccccc61)-c1ccccc1-5` to `N#C/C(=N\NC(=O)c1cccc(C(=O)N/N=C(\C#N)c2ccccc2Cl)n1)c1ccccc1Cl`, the growth inhibition rises from -21.2% to -14.6%.

Going from `CCOC(=O)CSc1[nH]c2nc(C)nc(Cl)c2c1C#N` to `Cc1ncc([N+](=O)[O-])n1CCNC(=O)CCn1ccnc1[N+](=O)[O-]`, the growth inhibition rises from -6.65% to 1.1%.

Compared with `O=C(O)CCCCl`, `CCc1ccc(C(O)C(=O)O)cc1` (stereo not given) is lower in growth inhibition: 13.7% for the first, 3.85% for the second.

Compared with `OCC=C1CCCCCC1`, `O=C(Nc1ccccc1)SC1CCCCC1` is lower in growth inhibition: -4.25% for the first, -21.1% for the second.

First: Cc1ncc([N+](=O)[O-])n1CCNC(=O)CCC(=O)NCCCn1ccnc1[N+](=O)[O-]
Second: O=C1OC(c2cccc(Cl)c2)=N/C1=C\c1cccc([N+](=O)[O-])c1
The growth inhibition of the first is higher: 21.7% for the first, 18.9% for the second.

First: O=C1c2ccccc2C2(O)Oc3cccc(O)c3C12O (stereo not given)
Second: O=C(Sc1ccccc1)C1OC1c1ccccc1 (stereo not given)
The growth inhibition of the first is lower: -14.9% for the first, 60.8% for the second.

`[C-]#[N+]C1(c2ccccc2)C2CC3CC(C2)CC1C3` (stereo not given) showed a growth inhibition of -16.9%.

With `O=C(CN1CCOCC1)Nc1ccc(S(=O)(=O)c2ccc([N+](=O)[O-])cc2)cc1` the growth inhibition was 98.3% (active).
